Laboratory results: the supplement of paper PMC9262897, “Low-cost anti-mycobacterial drug discovery using engineered E. coli” (Nature Communications, 2022)
Counter-ions that a name gives are not always drawn. ± gives the standard deviation of the averaged measurements.

Tested on: E. coli TESEC Mtb Alr
Test: growth (OD600 after 10 h); higher = more growth (less inhibition)
Settings: compound 0.1 mM
Procedure: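 TESEC Mtb Alr E. coli, or the Alr+ wild-type control, in 384-well plates with Prestwick library compounds at 0.1 mM and 1% DMSO, across arabinose induction levels of 1E3 to 1E7 nM. Growth is read as OD600 after 10 h at 37 °C in triplicate biological replicates.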

[1] = arabinose 1000 nM, raw OD600 reference: median of DMSO wells 0.294, cell-free background 0.041
[2] = arabinose 10000 nM, raw OD600 reference: median of DMSO wells 0.264, cell-free background 0.041
[3] = arabinose 100000 nM, raw OD600 reference: median of DMSO wells 0.201, cell-free background 0.041
[4] = arabinose 1000000 nM, raw OD600 reference: median of DMSO wells 0.193, cell-free background 0.041
[5] = arabinose 10000000 nM, raw OD600 reference: median of DMSO wells 0.146, cell-free background 0.041

SMILES | growth [1] | growth [2] | growth [3] | growth [4] | growth [5]
O=C(O)c1ccccc1Nc1cccc(C(F)(F)F)c1 [Flufenamic acid] | 0.05003 ± 0.00047 | 0.04063 ± 0.00038 | 0.0593 ± 0.0024 | 0.04467 ± 0.00032 | 0.05807 ± 0.00038
CC(C)(C(=O)O)c1ccc(C(O)CCCN2CCC(C(O)(c3ccccc3)c3ccccc3)CC2)cc1 (stereo not given) [Fexofenadine HCl] | 0.314 ± 0.0088 | 0.285 ± 0.0078 | 0.212 ± 0.017 | 0.184 ± 0.011 | 0.157 ± 0.0041
C[N+](C)(CCOc1ccccc1)Cc1ccccc1.O=C([O-])c1cc2ccccc2cc1O [Bephenium hydroxynaphthoate] | 0.266 ± 0.017 | 0.207 ± 0.0049 | 0.203 ± 0.0078 | 0.104 ± 0.0033 | 0.134 ± 0.0047
CCC(=O)OCC(=O)[C@@]1(OC(=O)CC)[C@@H](C)C[C@H]2[C@@H]3CCC4=CC(=O)C=C[C@]4(C)[C@@]3(Cl)[C@@H](O)C[C@@]21C [Beclomethasone dipropionate] | 0.31 ± 0.028 | 0.28 ± 0.018 | 0.179 ± 0.013 | 0.12 ± 0.013 | 0.167 ± 0.0041
CC(O)(P(=O)(O)O)P(=O)(O)O [Etidronic acid, disodium salt] | 0.331 ± 0.0087 | 0.275 ± 0.0062 | 0.20943 ± 0.00012 | 0.184 ± 0.0041 | 0.159 ± 0.003
CN(C)CCCO[C@@H]1[C@H]2OC(C)(C)O[C@H]2O[C@@H]1[C@H](O)CO [Amiprilose hydrochloride] | 0.304 ± 0.024 | 0.262 ± 0.0085 | 0.196 ± 0.0086 | 0.185 ± 0.0074 | 0.137 ± 0.003
COc1cc2ncnc(Nc3ccc(F)c(Cl)c3)c2cc1OCCCN1CCOCC1 [Gefitinib] | 0.294 ± 0.019 | 0.24 ± 0.0039 | 0.198 ± 0.017 | 0.161 ± 0.0089 | 0.162 ± 0.0061
CC1COc2c(N3CCN(C)CC3)c(F)cc3c(=O)c(C(=O)O)cn1c23 (stereo not given) [Ofloxacin] | 0.0426 ± 0.00057 | 0.03877 ± 0.00015 | 0.0435 ± 0.0001 | 0.03957 ± 0.00029 | 0.044 ± 0.0001
